Bioassay records: PubChem, National Center for Advancing Translational Sciences (NCATS)
Shown are actives, neighbours in structure and some others; about 8.3% of the full set was active somewhere.
RORg inh: qHTS for inhibitors of ROR gamma transcriptional activity | Nuclear receptor ROR-gamma (Mus musculus), P51450 | Drosophila S2 Gal4-RORgamma UAS-luciferase reporter, 20 h | Potency, µM (highest dose often 53.6 µM), for the others: at the highest dose activity change, negative = inhibition, usual class: inhibitors | actives 5.4% (n = 310,000) | AID 2551, 2010; note: potency is the fitted concentration of half-maximal effect; % is set by controls: 0 for no effect and ±100 for the full control effect; nearly all actives have a fitted effect of over 60% in size
Target sequence (P51450 whole entry, looked up, the tested form may be a part): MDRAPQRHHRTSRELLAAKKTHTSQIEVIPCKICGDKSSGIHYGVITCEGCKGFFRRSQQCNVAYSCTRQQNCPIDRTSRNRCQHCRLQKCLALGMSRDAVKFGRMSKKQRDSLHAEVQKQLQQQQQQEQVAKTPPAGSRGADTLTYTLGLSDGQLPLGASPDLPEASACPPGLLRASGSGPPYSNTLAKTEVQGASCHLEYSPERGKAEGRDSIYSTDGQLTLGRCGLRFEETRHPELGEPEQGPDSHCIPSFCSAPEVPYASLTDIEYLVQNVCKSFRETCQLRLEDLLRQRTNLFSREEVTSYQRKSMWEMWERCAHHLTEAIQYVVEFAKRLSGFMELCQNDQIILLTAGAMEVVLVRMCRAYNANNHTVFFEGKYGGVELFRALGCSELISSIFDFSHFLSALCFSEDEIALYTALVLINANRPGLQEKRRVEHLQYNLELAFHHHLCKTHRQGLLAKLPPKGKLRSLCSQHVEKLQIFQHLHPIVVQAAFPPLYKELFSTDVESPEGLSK
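Schneider cells (Drosophila), stable Gal4 DBD–ROR gamma + UAS-luc; 1 hr cmpd preincubation; Cu2+ induction 700 uM final; 20 hr ambient; luminescence.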
Giardia killer: Small Molecules that selectively kill Giardia lamblia: qHTS. Giardia lamblia trophozoite viability. activity change, % at 7.66 µM, hits read low. actives 0.15% (n = 340,000); in the data active = activity change below about -80%; inconclusive = between about -30% and that limit;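 note: parasites exposed to compound for two days anaerobically before the ATP read; % is set by controls: 0 for no effect and ±100 for the full control effect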
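Media and compound were dispensed first, then trophozoites at 100 cells/well; plates sat 48 hrs at 37 deg C without oxygen before ATP luminescence reagent was added and read after 15-30 min at room temperature.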
SW480 rereplic: A quantitative high throughput screen for small molecules that induce DNA re-replication in SW480 colon adenocarcinoma cells; SW480 DNA re-replication, Hoechst DNA content imaging, 48 h; Potency, µM (series often up to 46.1 µM), for the others: at the top dose re-replication activation, hits mostly activators; actives 1.8% (n = 340,000); AID 624297, 2012; note: potency is the fitted concentration of half-maximal effect; % of control where 0% means no effect; nearly all actives have a fitted effect of over 55% in size
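Compounds, transferred as 23 nL by pin tool, were incubated with cells for 48 hr; DNA content per nucleus was then quantified by Hoechst staining and fluorescence plate imaging.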
MCF10A rerep: A quantitative high throughput screen for small molecules that induce DNA re-replication in MCF 10a normal breast cells. MCF 10A DNA re-replication, Hoechst nuclear intensity, 48 h. actives 2.9% (n = 350,000). Potency, µM (doses to about 46.1 µM), without a hit: at the highest dose activity, positive = re-replication, hits mostly activators; note: potency is the fitted concentration of half-maximal effect; % of control where 0% means no effect; nearly all actives have a fitted effect of over 50% in size
Chronic BCR inh: qHTS Assay to Find Inhibitors of Chronic Active B-Cell Receptor Signaling | ABC-DLBCL IkBa-CBG/CBR reporter, luminescence ratio, 4 h | Potency, µM (doses to about 46.1 µM), for the others: at the top dose activity change, negative = inhibition, actives largely listed as inhibitors | actives 0.05% (n = 340,000) | AID 493014, 2011; active = well fitted inhibition curve with a large enough effect in the signal ratio, with a control signal flat, not every such curve was filed as active; inconclusive = small, poorly fitted or top-dose-only effect, or effect the other way, or a change in a side signal; the % refers to the signal ratio;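 note: potency is the fitted concentration of half-maximal effect; plate controls were basal doxycycline-induced cells for no effect and cells given 10 µM MG132 for full effect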
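Cell line TMD8 (human ABC DLBCL), stably expressing tet-inducible CBG68-IkBa fusion and CBR; IMDM/0.5% FBS; cpd up to 46 uM; dox induction, 4 h, 37C/5% CO2; dual luminescence; green/red ratio; MG132 control.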
VP16 counter: VP16 counterscreen qHTS for inhibitors of ROR gamma transcriptional activity. Drosophila S2 Gal4-VP16 UAS-luciferase, luminescence, 20 h. Potency, µM (titrated, usually from 53.6 µM), for the others: top-dose activity, negative = inhibition, hits mostly inhibitors. actives 3.5% (n = 310,000);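 note: Gal4-VP16 expression switched on by copper sulfate through the metallothionein promoter; potency is the fitted concentration of half-maximal effect; % is set by controls: 0 for no effect and ±100 for the full control effect; nearly all actives have a fitted effect of over 50% in size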
Starred values were filed as active, the others as inactive; ? = inconclusive; . = no result given. Unless noted, calls come from the whole dose curve; as a rule, active = well fitted curve in the direction sought with a large enough effect; inconclusive = small, poorly fitted or top-dose-only effect, or another doubt; inactive = no such curve, though single readings can be large; an effect the other way counts as inactive or inconclusive.

SMILES | RORg inh | Giardia killer | SW480 rereplic | MCF10A rerep | Chronic BCR inh | VP16 counter
CC(=O)c1cccc(NS(=O)(=O)N2CCOCC2)c1 | -3.3% | 17.4 | -2.1% | 0.1% | -2.4% | -1.9%
NC[C@@H]1O[C@H](c2ccccc2)Cc2c1ccc(O)c2O | 28.2µM* | . | . | . | . | 25.1µM*
O=C(CNS(=O)(=O)c1ccc(Br)s1)NCc1ccccc1 | 39.0% | -23.5 | 2.82µM* | ? | 7.4% | -2.2%
Cc1ccc2nc(NC(=O)c3ccco3)sc2c1 | 8.91µM* | ? | 0.1% | ? | ? | 7.08µM*
CC12CCC(=O)N1C(C(=O)Nc1ccccc1F)CS2 (centres undefined) | . | 11.4 | -7.2% | 0.3% | 5.9% | .
CCC(=O)Nc1cccc(-c2nc3ccc(C)cc3o2)c1 | ? | -5.0 | 6.6% | 0.0% | 9.9% | ?
Cc1cc(NC(=O)c2ccc([N+](=O)[O-])o2)ccc1NC(=O)c1ccco1 | 4.4% | -94.0* | 2.31µM* | ? | ? | 0.2%
CCc1ccc2nc(SCC(=O)Nc3ccccc3N3CCOCC3)c(C#N)cc2c1 | -8.9% | 33.3 | 3.66µM* | 3.66µM* | 1.0% | -2.8%
CCOc1ccc(CN2C(=O)c3ccccc3C2=O)cc1C(=O)N1CCC(C(N)=O)CC1 | -5.4% | -5.9 | -0.5% | 3.4% | 1.2% | -17.6%
COc1ccc(NC(=O)CN(C)CC(=O)Nc2ccc(Cl)cc2F)cc1 | 26.6% | -2.8 | -8.8% | -0.4% | -2.6% | -6.2%
CN(c1ccccc1)S(=O)(=O)c1ccc(NC(=O)c2ccccc2)cc1 | ? | -10.2 | -7.0% | 16.6% | 0.8% | -17.1%
Cc1nn(CCC(=O)NNC(=S)Nc2ccc([N+](=O)[O-])cc2)c(C)c1[N+](=O)[O-] | -16.8% | -7.8 | 1.0% | -3.7% | ? | -1.3%
CCCCCN(CCCCC)C(=O)[C@H](CCC(=O)O)NC(=O)[C@H](Cc1ccc(OP(=O)(O)O)cc1)NC(C)=O | 12.0% | . | . | . | . | -1.3%
NNC(=S)Nc1ccccc1Cl | 7.94µM* | -13.1 | -6.1% | ? | ? | 11.2µM*
Cn1c(CCc2ccc(N)cc2)nc2ccccc21 | 11.2µM* | -19.3 | 2.4% | -8.4% | 0.7% | ?
COc1cccc(/C=N/NC(=O)CSc2nnc(C)n2-c2ccccc2)c1O | 7.08µM* | -0.5 | ? | ? | ? | 20µM*
COc1ccc(/C=C(/NC(=O)c2ccccc2)c2nc3ccc(Cl)cc3[nH]2)cc1OC | ? | -11.6 | -1.4% | ? | 5.4% | -19.0%
N#C/C(=C\c1ccccc1OCc1ccc(C(=O)O)cc1)C(=O)Nc1ccc(O)cc1 | -20.9% | 0.4 | 2.5% | 23.1µM* | ? | 17.7%
Cc1ccc(NC(=S)NCCSc2ccc(Cl)cc2)cc1 | 0.794µM* | 3.3 | 0.5% | ? | -8.4% | 0.891µM*
O=CN1N=C(c2ccccc2)CC1c1ccc(Cl)cc1 (centres undefined) | -4.7% | -11.9 | -0.5% | -27.3% | 0.5% | -1.6%
CN(C)C(CNC(=O)c1cc(-c2ccco2)nc2ccccc12)c1ccccc1 (centres undefined) | . | 20.2 | -3.2% | 10.3% | 5.3% | .
CCN1CCN(c2ncc3c(n2)CC(c2cc(OC)c(OC)c(OC)c2)CC3=O)CC1 (centres undefined) | 18.9% | 7.0 | 4.11µM* | 20.6µM* | ? | -18.5%
CCCN(CCC)Cc1cc(=O)oc2cc3c(cc12)CCC3 | -8.9% | 4.7 | -11.5% | 8.7% | ? | -0.6%
NC(=S)N/N=C/c1ccc2ccccc2c1 | ? | 17.6 | -0.3% | -1.1% | -0.9% | ?
